Screening results as filed in PubChem.
PLK1 inh: inhibitors of human PLK1 kinase. P53350. recombinant PLK1 kinase, TR-FRET peptide phosphorylation. inhibition, % at 10 µM. 97,000 tested, 0.53% active;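 active means inhibition of 50% or more in the single-concentration screen; inactive means inhibition below 50%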
Target sequence (P53350 whole entry, looked up): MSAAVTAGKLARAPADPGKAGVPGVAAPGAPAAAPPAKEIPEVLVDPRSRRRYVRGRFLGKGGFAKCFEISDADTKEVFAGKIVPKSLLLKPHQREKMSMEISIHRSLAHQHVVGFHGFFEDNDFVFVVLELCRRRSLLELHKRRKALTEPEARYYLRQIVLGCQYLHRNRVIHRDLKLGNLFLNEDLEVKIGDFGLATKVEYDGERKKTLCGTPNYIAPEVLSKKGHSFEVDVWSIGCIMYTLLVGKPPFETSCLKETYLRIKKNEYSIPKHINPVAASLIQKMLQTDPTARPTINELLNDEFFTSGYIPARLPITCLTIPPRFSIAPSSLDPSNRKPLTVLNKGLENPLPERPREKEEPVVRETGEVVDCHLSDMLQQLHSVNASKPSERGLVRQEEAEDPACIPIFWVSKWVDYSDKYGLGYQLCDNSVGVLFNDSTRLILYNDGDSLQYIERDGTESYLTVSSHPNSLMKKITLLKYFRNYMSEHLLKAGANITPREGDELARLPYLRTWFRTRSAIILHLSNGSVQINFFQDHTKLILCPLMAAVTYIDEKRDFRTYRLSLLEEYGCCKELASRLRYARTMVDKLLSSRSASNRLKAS
CYP2C19 inh: human CYP2C19 inhibition | P33261 | CYP2C19 Supersomes, luciferin-H EGE luminescence, 30 min | inhibition, % at 5 µM | 96,000 tested, 21% active | AID 778;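 active means CYP2C19 inhibition above a set limit at 5 µM in the primary screen, cut at about 50% in these data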
CYP2C19 act: increases human CYP2C19 enzyme activity | P33261 | recombinant CYP2C19, luciferin-H EGE luminescence; hits give high values; 0 = fully inhibited enzyme, 1 = untreated enzyme | activation factor at 5 µM | 96,000 tested, under 10 active | AID 1025;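 active means activation factor of at least 2 at 5 µM in the primary screen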
CYP2C9 inhib: blocks human cytochrome P450 2C9. inhibition, % at 5 µM. AID 777. P11712. 96,000 tested, 20% active. CYP2C9 Supersomes, luciferin-H conversion, luminescence;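 active means blocking of liver enzyme CYP2C9 beyond about 50% at 5 µM, limit read from the data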
CYP2C9 act: activators of human CYP2C9; activation factor at 5 µM; 96,000 tested, 1.4% active; P11712; recombinant CYP2C9, luciferin-H conversion, luminescence; hits give high values; factor 1 = untreated enzyme, 0 = blocked;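 active means activation factor of 2 or more for CYP2C9 at a 5 µM dose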
PLK1 PBD inh: Plk1 (human) PBD binding inhibition | P53350 | Plk1 PBD phosphopeptide binding, fluorescence polarization | inhibition, %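 (tested at about 20 µM)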 | 97,000 tested, 0.13% active; in the data active means inhibition above about 34%, passing the limit was not always enough
Numbers stand for hits. Rows were chosen to be rich in hits. Some 28% of all compounds tested hit in one or more screens of this group.

For COc1cc(C)c(Cl)cc1S(=O)(=O)n1cnc(C)c1 the results were PLK1 inh inactive, CYP2C19 inh 97, CYP2C19 act inactive, CYP2C9 inhib inactive, CYP2C9 act 2 and PLK1 PBD inh inactive.
`COC(=O)c1cc(OC)c(OCc2cc(C(=O)OC)oc2C)c(OC)c1` gave PLK1 inh inactive, CYP2C19 inh 52, CYP2C19 act inactive, CYP2C9 inhib inactive, CYP2C9 act inactive and PLK1 PBD inh inactive.
Cc1cccc(C)c1N(CC(=O)Nc1cc(Cl)ccc1Oc1ccccc1)S(C)(=O)=O was read as PLK1 inh inactive, CYP2C19 inh inactive, CYP2C19 act inactive, CYP2C9 inhib 66, CYP2C9 act inactive and PLK1 PBD inh inactive.
`COc1ccc(Br)cc1/C=N/NC(=O)c1nc(-c2ccccc2)n2c1CCCCC2` gave PLK1 inh inactive, CYP2C19 inh 60, CYP2C19 act inactive, CYP2C9 inhib inactive, CYP2C9 act inactive and PLK1 PBD inh inactive.
Screening CN(C)c1cccc(C(=O)OCc2cc(=O)oc3cc(O)ccc23)c1 returned PLK1 inh inactive, CYP2C19 inh 57.4, CYP2C19 act inactive, CYP2C9 inhib 78.8, CYP2C9 act inactive and PLK1 PBD inh inactive.
For O=C(C1CC1)N1CCc2cc(Br)cc(S(=O)(=O)NCC3COc4ccccc4O3)c21 (stereo not drawn) the results were CYP2C19 inh 91, CYP2C19 act inactive, CYP2C9 inhib 59 and CYP2C9 act inactive.
`Cc1sc(NC(=O)CSc2nnc(COc3ccc(Cl)cc3)n2C)c(C#N)c1C` gave PLK1 inh inactive, CYP2C19 inh inactive, CYP2C19 act inactive, CYP2C9 inhib inactive, CYP2C9 act inactive and PLK1 PBD inh inactive.
Screening Cn1nc(C(F)(F)F)c(/C=N/OC(=O)c2ccccc2)c1SCc1ccc(Cl)cc1 returned PLK1 inh inactive, CYP2C19 inh inactive, CYP2C19 act inactive, CYP2C9 inhib inactive, CYP2C9 act inactive and PLK1 PBD inh inactive.
`CC(C)(C)c1ccc(C(=O)NCc2cccnc2)cc1` gave PLK1 inh inactive, CYP2C19 inh 59, CYP2C19 act inactive, CYP2C9 inhib 69, CYP2C9 act inactive and PLK1 PBD inh inactive.
Screening Cc1ccc(C2=NN3C(C(=O)c4ccccc4)Oc4ccccc4C3C2)cc1 (stereo not drawn) returned PLK1 inh inactive, CYP2C19 inh 82, CYP2C19 act inactive, CYP2C9 inhib 70, CYP2C9 act inactive and PLK1 PBD inh inactive.
Screening O=C(Nc1ccc(-c2noc(CCc3ccccc3)n2)cc1)c1ccco1 returned CYP2C19 inh inactive, CYP2C19 act inactive, CYP2C9 inhib 70.6 and CYP2C9 act inactive.
Screening O=C(CSc1nccn1-c1cccc(Cl)c1)Nc1ccc2c(c1)OCCO2 returned PLK1 inh inactive, CYP2C19 inh 66, CYP2C19 act inactive, CYP2C9 inhib 66, CYP2C9 act inactive and PLK1 PBD inh inactive.
For COc1ccc2[nH]c(=O)c(CN(Cc3ccccc3)Cc3nnnn3CC3CCCO3)cc2c1 (stereo not drawn) the results were PLK1 inh inactive, CYP2C19 inh 72.3, CYP2C19 act inactive, CYP2C9 inhib inactive, CYP2C9 act inactive and PLK1 PBD inh inactive.
O=C(Cc1ccc(-n2c(=S)[nH]c3ccccc3c2=O)cc1)N1CCN(c2ccccc2)CC1 was read as PLK1 inh inactive, CYP2C19 inh 55, CYP2C19 act inactive, CYP2C9 inhib inactive, CYP2C9 act inactive and PLK1 PBD inh inactive.
O=C(Nc1ccc2c(c1)nc1n2CCOC1)c1ccccc1 was read as PLK1 inh inactive, CYP2C19 inh inactive, CYP2C19 act inactive, CYP2C9 inhib inactive, CYP2C9 act inactive and PLK1 PBD inh inactive.
For CCNc1nc(Sc2ccc(C)cc2)cc(C(F)(F)F)n1 the results were PLK1 inh inactive, CYP2C19 inh inactive, CYP2C19 act inactive, CYP2C9 inhib inactive, CYP2C9 act inactive and PLK1 PBD inh inactive.
For Nn1c(SCC(=O)NCCC2=CCCCC2)nnc1C(F)(F)F the results were PLK1 inh inactive, CYP2C19 inh inactive, CYP2C19 act inactive, CYP2C9 inhib inactive, CYP2C9 act inactive and PLK1 PBD inh inactive.
Screening O=C(NCc1ccco1)c1ccc2nc3sc4c(c3c(=O)n2c1)CCCC4 returned PLK1 inh inactive, CYP2C19 inh inactive, CYP2C19 act inactive, CYP2C9 inhib inactive, CYP2C9 act inactive and PLK1 PBD inh inactive.
For CCOC(=O)c1[nH]c(C)c(CCC(=O)OC)c1C the results were PLK1 inh inactive, CYP2C19 inh inactive, CYP2C19 act inactive, CYP2C9 inhib inactive, CYP2C9 act inactive and PLK1 PBD inh inactive.
For N#Cc1ccc(CSc2ncnc3c2cnn3Cc2ccccc2)cc1 the results were PLK1 inh inactive, CYP2C19 inh inactive, CYP2C19 act inactive, CYP2C9 inhib inactive, CYP2C9 act inactive and PLK1 PBD inh inactive.
Cn1c(C(=O)NCc2cccnc2)cc2sc(Cl)cc21 was read as CYP2C19 inh 96.7, CYP2C19 act inactive, CYP2C9 inhib 88.8 and CYP2C9 act inactive.
`CCOC(=O)C1=C(N)n2c(s/c(=C\c3cccs3)c2=O)=C(C(=O)OCC)C1c1cccs1` (stereo not drawn) gave PLK1 inh inactive, CYP2C19 inh inactive, CYP2C19 act inactive, CYP2C9 inhib 78.5, CYP2C9 act inactive and PLK1 PBD inh inactive.
Cc1ccc(-c2noc(CCC(=O)NCCN3CCc4ccccc4C3)n2)cc1 was read as PLK1 inh inactive, CYP2C19 inh 84.4, CYP2C19 act inactive, CYP2C9 inhib 71.6, CYP2C9 act inactive and PLK1 PBD inh inactive.
For Cc1ccc(NC(=O)C(C)N2C(=O)c3ccccc3C2=O)cc1 (stereo not drawn) the results were PLK1 inh inactive, CYP2C19 inh inactive, CYP2C19 act inactive, CYP2C9 inhib inactive, CYP2C9 act inactive and PLK1 PBD inh inactive.
c1ccc(N2CCN(c3ncnc4sc5c(c34)CCC5)CC2)cc1 was read as PLK1 inh inactive, CYP2C19 inh 75, CYP2C19 act inactive, CYP2C9 inhib 72, CYP2C9 act inactive and PLK1 PBD inh inactive.
For O=C(Nc1ccc(F)cc1F)c1ccc(-n2cncn2)nc1 the results were PLK1 inh inactive, CYP2C19 inh 100, CYP2C19 act inactive, CYP2C9 inhib 76, CYP2C9 act inactive and PLK1 PBD inh inactive.
O=S(=O)(c1cc(Cl)ccc1Cl)N1CC2CCCN2c2ccc(C(F)(F)F)cc21 (stereo not drawn) was read as PLK1 inh inactive, CYP2C19 inh inactive, CYP2C19 act inactive, CYP2C9 inhib 82, CYP2C9 act inactive and PLK1 PBD inh inactive.
CCc1cc(=O)oc2cc(OCC(=O)N3CCc4ccccc43)ccc12 was read as CYP2C19 inh inactive, CYP2C19 act inactive, CYP2C9 inhib inactive and CYP2C9 act inactive.
COc1ccc(NC(=O)CN(c2cc(C)cc(C)c2)S(=O)(=O)c2c(C)noc2C)cc1 was read as PLK1 inh inactive, CYP2C19 inh inactive, CYP2C19 act inactive, CYP2C9 inhib inactive, CYP2C9 act inactive and PLK1 PBD inh inactive.
For Cc1ccc(NC(=O)CSc2nnc(-c3ccco3)c(-c3ccco3)n2)cc1 the results were PLK1 inh inactive, CYP2C19 inh 98.0, CYP2C19 act inactive, CYP2C9 inhib 95.2, CYP2C9 act inactive and PLK1 PBD inh inactive.
